Only some compounds are listed: those with a hit (about 15% of all), similar ones and a draw of the others.
12-LOX inh – Primary qHTS assay for inhibitors of human arachidonate 12S-lipoxygenase (ALOX12): Round 2. Polyunsaturated fatty acid lipoxygenase ALOX12 (Homo sapiens), P18054. purified 12hLO, xylenol orange hydroperoxide absorbance. Potency, µM (doses to about 108 µM), without a hit: at the top dose activity change, negative = inhibition, hits mostly inhibitors. actives 1.1% (n = 580,000)
Target sequence (P18054 whole entry, looked up): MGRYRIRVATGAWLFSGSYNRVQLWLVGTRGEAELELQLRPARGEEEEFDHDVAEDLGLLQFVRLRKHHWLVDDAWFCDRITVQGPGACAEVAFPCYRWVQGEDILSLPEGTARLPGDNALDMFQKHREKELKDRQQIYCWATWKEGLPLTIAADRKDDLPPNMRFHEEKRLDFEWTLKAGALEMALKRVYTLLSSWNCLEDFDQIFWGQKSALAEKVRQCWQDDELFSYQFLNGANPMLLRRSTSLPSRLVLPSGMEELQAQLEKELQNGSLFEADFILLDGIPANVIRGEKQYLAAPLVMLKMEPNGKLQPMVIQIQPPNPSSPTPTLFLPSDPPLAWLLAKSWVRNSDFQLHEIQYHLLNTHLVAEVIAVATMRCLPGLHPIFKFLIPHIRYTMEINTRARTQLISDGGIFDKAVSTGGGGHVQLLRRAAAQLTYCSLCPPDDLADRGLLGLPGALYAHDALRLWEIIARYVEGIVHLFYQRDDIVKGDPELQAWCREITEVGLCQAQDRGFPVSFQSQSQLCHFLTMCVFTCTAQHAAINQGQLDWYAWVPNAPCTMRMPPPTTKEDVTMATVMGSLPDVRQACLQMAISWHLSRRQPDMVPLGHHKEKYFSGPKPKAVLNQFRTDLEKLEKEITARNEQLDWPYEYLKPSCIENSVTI
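Purified human 12hLO (150 nM final) in 25 mM Hepes, 0.01% Triton X-100, pH 7.0 was preincubated 15 min at room temperature with compound. Then 40 uM arachidonic acid was added, 30 min. Hydroperoxide was read by Fe-XO absorbance ratio 573/405 nm.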
TDP1 cell CPT – qHTS for Inhibitors of human tyrosyl-DNA phosphodiesterase 1 (TDP1): qHTS in cells in presence of CPT | Potency, µM (series often up to 46.2 µM), for inactives: at the highest dose activity change, negative = growth inhibition, actives largely listed as inhibitors | actives 12% (n = 420,000) | chicken DT40 Tdp1-/-;hTDP1 cells + 20 nM CPT, ATP luminescence, 48 h; also: nearly all actives have a fitted effect of over 55% in size
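Chicken DT40 Tdp1-/- cells stably complemented with human TDP1 were seeded at 400 cells/well in medium containing 20 nM camptothecin, exposed to pin-transferred compounds, and grown at 37 °C for at least 48 hr. Viability was read as ATP luminescence.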
RORg inh – qHTS for inhibitors of ROR gamma transcriptional activity; Nuclear receptor ROR-gamma (Mus musculus), P51450; Drosophila S2 Gal4-RORgamma UAS-luciferase reporter, 20 h; Potency, µM (highest dose often 53.6 µM), for the others: at the highest dose activity change, negative = inhibition, actives largely listed as inhibitors; actives 5.4% (n = 310,000); AID 2551, 2010; also: nearly all actives have a fitted effect of over 60% in size
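Schneider cells (Drosophila), stable Gal4 DBD–ROR gamma + UAS-luc; 1 hr cmpd preincubation; Cu2+ induction 700 uM final; 20 hr ambient; luminescence.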
TDP1 cell noCPT – qHTS for Inhibitors of human tyrosyl-DNA phosphodiesterase 1 (TDP1): qHTS in cells in absence of CPT | AID 686978, 2013 | DT40 Tdp1-/- hTDP1 cells, no CPT, ATP luminescence, 48 h | actives 15% (n = 420,000) | Potency, µM (highest dose often 46.2 µM), without a hit: at the highest dose activity change, negative = growth inhibition, hits mostly inhibitors; also: nearly all actives have a fitted effect of over 55% in size
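Readout: luminescence from CellTiter-Glo after 30 min in the dark at RT. Cells: DT40 Tdp1-/- with stable hTDP1, 400/well. Exposure: compounds alone, ≥48 hr, 37 °C.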
Gal4-VP16 FLuc – VP16 counterscreen qHTS for inhibitors of ROR gamma transcriptional activity; Potency, µM (titrated, usually from 53.6 µM), inactives show top-dose activity, negative = inhibition, most hits filed as inhibitors; actives 3.5% (n = 310,000); AID 2546, 2010; Drosophila S2 Gal4-VP16 UAS-luciferase, luminescence, 20 h;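 also: Gal4-VP16 expression switched on by copper sulfate through the metallothionein promoter; nearly all actives have a fitted effect of over 50% in size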
ELG1 repair inh – qHTS screen for small molecules that inhibit ELG1-dependent DNA repair in human embryonic kidney (HEK293T) cells expressing luciferase-tagged ELG1 | Potency, µM (top dose mostly 46.1 µM), for inactives: at the highest dose activity change, negative = inhibition, most hits filed as inhibitors | HEK293T ELG1-luciferase reporter, luminescence, 16 h; DNA damage induced by 5-fluorouridine | actives 2.3% (n = 330,000); also: nearly all actives have a fitted effect of over 55% in size
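HEK293T cells expressing luciferase-tagged ELG1 (2,000/well) received 5-Fluorouridine plus compound or DMSO for 16 hr at 37 °C. Luciferase was read by ONE-Glo luminescence after 30 min at room temperature.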
Active calls of the source: *; ? = inconclusive; · = no result given; ! = a repeat was not active; [ ] = remark or other dose. Calls follow the shape of the dose curve; as a rule, active = well fitted curve in the direction sought with a large enough effect; inconclusive = small, poorly fitted or top-dose-only effect, or another doubt; inactive = no such curve, though single readings can be large; an effect the other way counts as inactive or inconclusive. % is scaled to controls: 0 for no effect and ±100 for the full control effect; potency is read from the fitted curve at half-maximal effect.

SMILES | 12-LOX inh | TDP1 cell CPT | RORg inh | TDP1 cell noCPT | Gal4-VP16 FLuc | ELG1 repair inh
Cc1ccc(C)c(N2CCN(C(=O)c3csc(C)c3C)CC2)c1 | -16% | ? | -13% | ? | -10% | -14%
COC(=O)[C@@]12CCCN1[C@H](c1ccc(-c3ccc(OC)cc3)c(OC)c1)[C@@H]1C(=O)N(C)C(=O)[C@@H]12 | -21% | 4.1µM* | · | 4.1µM* | · | 3%
CN(C)C[C@@H]1CN(C)C[C@H]1NC(=O)c1ccc(Cn2ccnc2)o1 | 73% | · | · | · | · | ·
O=C(O)CNC(=O)CNS(=O)(=O)Cc1ccccc1 | -9% | · | · | · | · | ·
COC(=O)c1ccccc1NC(=O)c1ccc(COc2cccc3ccccc23)o1 | 45µM* | ? | -80% | ? | -16% | 0%
NC(CO)c1cccc2ccccc12 (stereo not given) | -6% | · | · | · | · | ·
CN1CCc2c(c3ccccc3n2Cc2ccc(C(=O)NO)cc2)C1 | -7%[57.4 µM] | · | · | · | · | ·
COCCCNC(=O)c1c[nH]c2ccc(S(=O)(=O)N(C)c3ccccc3C)cc2c1=O | -8% | ? | 20% | ? | 1% | -13%
Cc1ccc(OCC(=O)NC2CCCCCC2)cc1C | 0% | -20% | 45% | 1% | 15% | 25%
COc1ccc(-c2nc(C(=O)N3CCOCC3)nn2-c2ccccc2Cl)cc1 | -11% | · | · | · | · | ·
CCOC(=O)C1=C(N)Oc2cc(O)ccc2C1c1cccnc1 (stereo not given) | -7% | 23µM* | 14% | ? | -2% | -13%
O=C(NCCSCc1cccs1)C1CCC1 | 2% | · | · | · | · | ·
O=C(OCc1nnc(-c2ccccc2)o1)c1cc(S(=O)(=O)N2CCOCC2)c(Cl)cc1Cl | 37% | 21µM* | 0% | 7.3µM* | -2% | 0%
FC(F)(F)c1ccccc1-c1nc(Nc2ccncc2)c2ccccc2n1 | ? | ? | 11µM* | -63% | ? | ·
Cc1ccc(Cn2nnc3c(=O)[nH]c(C4CCN(S(=O)(=O)c5ccccc5)CC4)nc32)cc1 | -6% | -11% | 4% | -12% | -7% | 1%
COc1ccc(NS(=O)(=O)c2cccc(-c3n[nH]c(=S)n3Cc3ccccc3)c2)cc1 | 32µM* | 10% | -19% | ? | -16% | -7%
Nc1c(C(=O)Nc2ccccc2)sc2nc3c(cc12)CN(Cc1ccccc1)CC3 | -16% | ? | · | 23µM* | · | ·
COc1cc(C[C@H]2C(=O)OC[C@@H]2Cc2ccc(OC)c(OC)c2)ccc1O | 0% | 2.4µM* | 6.3µM* | 1.7µM* | 1.1µM* | ·
COC(=O)/C=C/c1cc(OC)c(OC)c(S(=O)(=O)Oc2ccc3c(c2)CCC3)c1 | -24% | · | · | · | · | ·
CCC(=O)NC(=S)Nc1ccccc1C(=O)OC | -30% | -5% | 13µM* | -3% | ? | 9%
CN(C(=O)Nc1ccc(Cl)cc1Cl)[C@H]1c2cc(Br)ccc2OC[C@H]1CO | -20% | ? | 2.8µM* | -18% | ? | 21µM*
CC(C)OC(=O)CC(=O)CSc1nc2c(c(-c3cccs3)c1C#N)CCC2 | 2% | -27% | 14% | ? | ? | ?
O=C(NC1CCNCC1)c1[nH]ncc1NC(=O)c1c(Cl)cccc1Cl | -36%[57.4 µM] | · | · | · | · | ·
N#CC(=C(O)COC(=O)CCC1CCCCC1)c1nc2ccccc2[nH]1 | -2% | 5.8µM* | · | 5.2µM* | · | ·
Nc1ccc(N=Nc2ccccc2)c(N)n1 | ? | 9.4µM*! | ? | 11µM*! | ? | ?
SMILES | 12-LOX inh | TDP1 cell CPT | RORg inh | TDP1 cell noCPT | Gal4-VP16 FLuc | ELG1 repair inh
Cc1ccc(CNC(=O)Cn2cc(C#N)c3ccccc32)cc1 | -24% | · | · | · | · | ·
Cc1ncc2n1C(=O)N(C1CCN(C(=O)c3ccccc3F)CC1)C2 | 7%[176 µM] | · | · | · | · | ·
Cc1ccc2c(c1)C(=O)C(=O)N2Cc1ccc(Cl)cc1 | ? | 0.73µM* | · | 0.92µM* | · | ?
O=C(Cn1nc2ccccc2n1)N/N=C/c1cc([N+](=O)[O-])ccc1O | ? | ? | ? | ? | 1.4µM* | 6.5µM*
O=C1C=CC(=C(c2ccc(O)cc2)c2ccc(O)cc2)C=C1 | ? | 9.2µM* | ? | 2.3µM* | ? | 13µM*
COc1ccc(C(=O)Nc2ccc(-c3noc([C@@H]4CCCN4CCCc4ccccc4)n3)cn2)cc1 | 49% | · | · | · | · | ·
CC(C)(C)OC(=O)N1CCC(c2c(C(=O)NCCN3CCOCC3)cnn2-c2ccccc2)CC1 | ? | 5.8µM* | · | 5.8µM* | · | ·
COc1ccc(-c2cnc3c(NC=O)cc(-c4ccc(C(=O)N5CCOCC5)cc4)cn23)cc1OC | ? | 4.1µM* | · | 3.3µM* | · | ·
COC(=O)C1=C(C)N(Cc2ccccc2)C(=NCCc2cccnc2)N[C@H]1c1ccc(Br)cc1 | · | 3.7µM* | ? | 4.6µM* | -24% | 3%
Cc1nc(SCc2nc(-c3cccc(Cl)c3)oc2C)[nH]c(=O)c1C | -17% | · | · | · | · | ·
CCOC(=O)Nc1ccc(NS(=O)(=O)c2cc(F)ccc2F)cc1 | 8% | · | · | · | · | ·
CN1C[C@@H](NC(=O)Nc2ccccc2)C[C@H]1c1nc(-c2ccccc2)no1 | 28µM* | · | · | · | · | ·
Cc1cccc(N2CCN(CCCNC(=O)Cn3ncc4c([nH]c5ccccc54)c3=O)CC2C)c1 (stereo not given) | ? | ? | · | 18µM* | · | ·
O=C(NC(Nc1ccc(Cl)cc1)C(=O)c1ccccc1)c1ccccc1 (stereo not given) | 4% | · | · | · | · | ·
COc1ccc(OC)c(CNC(=O)c2ccc3c(c2)C(O)CCCCCN3C)c1 (stereo not given) | 66% | · | · | · | · | ·
COc1ccc(C(CC(=O)O)NC(=O)c2ccccc2[N+](=O)[O-])cc1 (stereo not given) | -3% | -5% | 14% | 0% | -1% | -3%
CCOC(=O)c1ccc(Nc2nc3nonc3nc2Nc2cccc(C)c2C)cc1 | -14% | 2.6µM* | · | 2.1µM* | · | ·
O=C1CCN(C(=O)c2ccccc2)CCCC(C(=O)NCCN2CCc3ccccc3C2)CCN1 (stereo not given) | 95% | · | · | · | · | ·
COc1ccc(N2C(=O)C(C)CS2(=O)=O)cc1S(=O)(=O)N1CCCc2ccccc21 (stereo not given) | 57% | · | · | · | · | ·
O=c1[nH]c(NNC(=S)NC2CCCCC2)nc2c1C1(CCCC1)Cc1ccccc1-2 | ? | 0% | 2.8µM* | -1% | 25µM* | 1%
CCCCOc1ccc(NC(=O)CCC)c2cccnc12 | -15% | · | · | · | · | ·
CCCCC(=O)NC(=S)Nc1cc([N+](=O)[O-])ccc1OC | ? | 1% | 10µM* | -5% | -25% | 3%

Screens deposited in PubChem BioAssay by National Center for Advancing Translational Sciences (NCATS).
